Experimental data taken from PubChem BioAssay.
A number with no mark means an inactive call. Where a call stands in place of a potency, no number is given. For some assays here: Potency and affinity values are given separately. Active and inactive are the calls of the source. Unless noted, how the calls were made is not given here.

Tests used:
[1] = antimalarial activity against Dd2 strain (AID 2302;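 active means growth inhibition above 50% at the single 2 µM test dose, taken to imply half-maximal potency below 2 µM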); details: P. falciparum Dd2 in RBCs, LDH growth readout, 72 h; at 2 µM; active compounds read high
[2] = HepG2 cytotoxicity, primary screen, cytotoxicity control for P. falciparum antimalarial project, cell-based, ATP luminescence (AID 2303;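 active means inhibition above 50%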); details: HepG2 viability, 24-48 h, at 10 µM, active compounds read high
[3] = target: L-lactate dehydrogenase (Plasmodium falciparum (isolate CDC / Honduras)) (UniProt Q27743); assay: PfLDH activity inhibition – cell lysate, 3D7 strain, counter-screen for P. falciparum growth inhibition project (AID 2304); details: P. falciparum 3D7 crude extract, LDH APAD/NBT absorbance; at 2 µM; active compounds read high
[4] = inhibition of 3D7 malaria parasite growth – strain 3D7 (AID 2306); details: P. falciparum 3D7 erythrocytic growth, LDH absorbance, 72 h; at 2 µM; active compounds read high
[5] = target: Calcium-dependent protein kinase 1 (Plasmodium falciparum (isolate 3D7)) (UniProt P62344); assay: PfCDPK1 kinase inhibitors, biochemical, TCAMS library (AID 1159585; cut-off not given, nearly all actives have IC50 up to about 0.98 µM;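 further: inhibitors leave more ATP so luminescence rises with inhibition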); details: recombinant PfCDPK1, Kinase-Glo ATP depletion luminescence
[6] = target: Plasmodium falciparum protein kinase 6 (PK6, PF3D7_1337100) (UniProt Q8IDW1); assay: PfPK6 kinase inhibitors, biochemical, TCAMS library (AID 1159586); details: recombinant PfPK6, Kinase-Glo ATP depletion luminescence
[7] = target: Protein kinase 7 (PK7), Plasmodium falciparum 3D7 (PF3D7_0213400) (UniProt Q7YTF7); assay: inhibition of Plasmodium PK7 catalytic activity – biochemical, TCAMS antimalarial set, Kinase-Glo luminescence (AID 1159587); details: recombinant PfPK7, Kinase-Glo ATP depletion luminescence
[8] = target: Calcium-dependent protein kinase 4 (Plasmodium falciparum (isolate 3D7)) (UniProt Q8IBS5); assay: PfCDPK4 kinase inhibitors, biochemical, TCAMS library (AID 1159588; cut-off not given, nearly all actives have IC50 up to about 0.91 µM); details: recombinant PfCDPK4, Kinase-Glo ATP depletion luminescence
Chain of Calcium-dependent protein kinase 4 (Plasmodium falciparum (isolate 3D7)) (Q8IBS5 whole entry, looked up): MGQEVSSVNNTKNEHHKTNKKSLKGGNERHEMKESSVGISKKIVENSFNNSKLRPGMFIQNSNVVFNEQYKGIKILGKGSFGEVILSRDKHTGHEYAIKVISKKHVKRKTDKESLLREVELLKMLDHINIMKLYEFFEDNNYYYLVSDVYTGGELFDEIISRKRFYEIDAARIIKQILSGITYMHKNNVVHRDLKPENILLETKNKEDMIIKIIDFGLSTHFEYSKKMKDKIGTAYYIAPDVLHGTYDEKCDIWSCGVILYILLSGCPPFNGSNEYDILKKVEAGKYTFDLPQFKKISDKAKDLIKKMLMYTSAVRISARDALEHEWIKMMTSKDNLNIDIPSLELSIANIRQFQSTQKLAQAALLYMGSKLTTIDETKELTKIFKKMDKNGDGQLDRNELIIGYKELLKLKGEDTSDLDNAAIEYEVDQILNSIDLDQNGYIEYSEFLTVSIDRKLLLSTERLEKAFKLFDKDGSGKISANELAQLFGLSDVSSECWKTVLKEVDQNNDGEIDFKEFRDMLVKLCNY

Chain of Protein kinase 7 (PK7), Plasmodium falciparum 3D7 (PF3D7_0213400) (Q7YTF7 1-343): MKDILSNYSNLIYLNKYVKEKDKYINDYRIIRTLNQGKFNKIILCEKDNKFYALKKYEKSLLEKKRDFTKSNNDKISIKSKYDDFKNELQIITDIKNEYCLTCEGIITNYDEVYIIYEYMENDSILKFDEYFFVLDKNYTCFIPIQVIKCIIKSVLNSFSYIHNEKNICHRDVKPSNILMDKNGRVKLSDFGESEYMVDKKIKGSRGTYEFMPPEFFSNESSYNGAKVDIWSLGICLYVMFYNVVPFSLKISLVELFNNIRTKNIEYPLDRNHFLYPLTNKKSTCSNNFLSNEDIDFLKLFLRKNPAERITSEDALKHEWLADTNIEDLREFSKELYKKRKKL
Chain of L-lactate dehydrogenase (Plasmodium falciparum (isolate CDC / Honduras)) (Q27743 whole entry, looked up): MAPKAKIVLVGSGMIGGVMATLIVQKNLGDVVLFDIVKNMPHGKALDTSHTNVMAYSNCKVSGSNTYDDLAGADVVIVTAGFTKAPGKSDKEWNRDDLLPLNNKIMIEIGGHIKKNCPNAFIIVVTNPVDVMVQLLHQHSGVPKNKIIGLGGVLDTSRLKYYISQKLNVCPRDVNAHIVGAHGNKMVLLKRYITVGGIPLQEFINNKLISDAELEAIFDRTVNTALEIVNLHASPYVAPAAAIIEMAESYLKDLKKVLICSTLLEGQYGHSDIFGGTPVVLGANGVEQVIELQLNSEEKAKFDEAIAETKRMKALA
Chain of Plasmodium falciparum protein kinase 6 (PK6, PF3D7_1337100) (Q8IDW1 1-305): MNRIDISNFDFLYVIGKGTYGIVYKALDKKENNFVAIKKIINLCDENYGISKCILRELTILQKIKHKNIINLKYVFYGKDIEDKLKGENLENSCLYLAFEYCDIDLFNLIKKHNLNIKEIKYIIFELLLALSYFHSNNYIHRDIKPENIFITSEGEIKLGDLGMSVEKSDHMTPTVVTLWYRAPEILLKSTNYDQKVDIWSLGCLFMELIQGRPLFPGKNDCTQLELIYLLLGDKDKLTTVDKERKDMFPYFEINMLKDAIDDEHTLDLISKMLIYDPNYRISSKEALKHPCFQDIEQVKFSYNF
Chain of Calcium-dependent protein kinase 1 (Plasmodium falciparum (isolate 3D7)) (P62344 whole entry, looked up): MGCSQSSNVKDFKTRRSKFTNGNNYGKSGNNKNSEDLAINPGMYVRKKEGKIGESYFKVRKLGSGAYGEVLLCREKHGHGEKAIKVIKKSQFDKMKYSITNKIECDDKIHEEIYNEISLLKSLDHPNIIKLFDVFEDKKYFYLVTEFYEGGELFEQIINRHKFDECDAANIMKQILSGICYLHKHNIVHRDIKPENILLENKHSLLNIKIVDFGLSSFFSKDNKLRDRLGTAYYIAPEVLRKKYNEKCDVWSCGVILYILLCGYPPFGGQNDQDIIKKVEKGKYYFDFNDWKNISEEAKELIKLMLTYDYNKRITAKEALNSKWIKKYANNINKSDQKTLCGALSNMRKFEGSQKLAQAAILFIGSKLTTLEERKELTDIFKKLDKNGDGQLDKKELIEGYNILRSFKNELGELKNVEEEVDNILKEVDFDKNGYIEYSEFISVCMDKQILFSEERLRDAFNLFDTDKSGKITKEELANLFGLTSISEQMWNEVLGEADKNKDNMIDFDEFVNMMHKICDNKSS

Compound | growth inhibition [1] | inhibition [2] | inhibition [3] [%] | growth inhibition [4] | outcome [5] | outcome [6] | outcome [7] | outcome [8]
CN(C)c1ccc(-c2csc(C(=O)NCC3CCN(CCC(C)(C)C)C3)c2)cc1 (stereo not given) | 16% | 29% | 4 | 87% (active) | inactive | inactive | inactive | inactive
Cn1nc(C(F)(F)F)c(-c2ccc(Br)cc2)c1NC(=O)Nc1ccc(F)cc1F | 99% (active) | 16% | 0 | 99% (active) | inactive | inactive | inactive | inactive
Cc1cccc(CN2CCCN(Cc3cccc(C(=O)Nc4ccc(C(C)(C)C)cc4)c3)CC2)c1 | 40% | 98% (active) | 4 | 89% (active) | inactive | inactive | inactive | inactive
COc1cc(C2Nc3ccc4ccccc4c3C3=C2C(=O)CC(C)(C)C3)ccc1Oc1ccc([N+](=O)[O-])cc1C#N (stereo not given) | 94% (active) | 8% | -1 | 99% (active) | inactive | inactive | inactive | inactive
COc1ccc2c(NN=Cc3ccc(F)cc3)cc(C)nc2c1 | 99% (active) | 4% | -3 | 101% (active) | inactive | inactive | inactive | inactive
O=C(Nc1ccc2c(c1)CCN(C1CCC1)CC2)c1ccc(-n2ccnc2)cn1 | -1% | 8% | 0 | 92% (active) | inactive | inactive | inactive | inactive
Cc1ccc(O)c(CN2CCCC(COC(c3ccc(F)cc3)c3ccc(F)cc3)C2)c1 (stereo not given) | 98% (active) | 19% | 0 | 98% (active) | inactive | inactive | inactive | inactive
Cc1sc(C)c(C(F)(F)F)c1CNCCCNc1cc(=O)c2ccccc2[nH]1 | 43% | -3% | -1 | 96% (active) | inactive | inactive | inactive | inactive
CN(CCCN(C)c1cc(NC(=O)c2cccc(F)c2)ccn1)Cc1cccc(O)c1 | 4% | -3% | -1 | 92% (active) | inactive | inactive | inactive | inactive
Cn1cc(CN2CCCC(COC(c3ccccc3)c3ccccc3)C2)cn1 (stereo not given) | 99% (active) | 24% | 0 | 99% (active) | inactive | inactive | inactive | inactive
CC(C)(C)c1ccc(OCC(=O)NC2CCN(c3ccnc4cc(Cl)ccc34)C2)cc1 (stereo not given) | 100% (active) | 17% | -2 | 98% (active) | inactive | inactive | inactive | inactive
Cn1cnc(CCNC(=O)c2ccc(-c3cccc(-c4nc5ccc(C(F)(F)F)cc5[nH]4)c3)cc2)c1 | 93% (active) | 25% | 3 | 101% (active) | inactive | inactive | inactive | inactive
O=C(Nc1ccc(Cl)c(Cl)c1)Nc1ccccc1N1CCNCC1 | 22% | 17% | 1 | 101% (active) | inactive | inactive | inactive | inactive
COc1ccccc1Oc1c(N(C)S(=O)(=O)c2ccc(C(C)C)cc2)nc(C(F)(F)F)nc1N(C)S(=O)(=O)c1ccc(C(C)C)cc1 | 98% (active) | 4% | -6 | 94% (active) | inactive | inactive | inactive | inactive
COc1ccc2nccc([C@@H](O)CN3CCC(NC(=O)Cc4cc5ccccc5s4)CC3)c2c1 | 42% | 16% | 7 | 92% (active) | inactive | inactive | inactive | inactive
COc1ccc(NC(=O)[C@H](Cc2ccccc2)Nc2cc(C)nc(Nc3ccccc3)n2)cc1 | 92% (active) | 0% | 2 | 101% (active) | inactive | inactive | inactive | inactive
COc1ccc(C=C2SC(=O)NC2=Nc2ccccc2)c(OC)c1 | 89% (active) | 51% (active) | -3 | 91% (active) | inactive | inactive | inactive | inactive
CC(C)(CNC(=O)/C=C/c1ccc(Cl)c(Cl)c1)CNc1cc(=O)c2ccccc2[nH]1 | 29% | -4% | 0 | 96% (active) | inactive | inactive | inactive | inactive
Cc1cc(O)c(CNC2CCCCC2)cc1C | 95% (active) | 6% | -2 | 95% (active) | inactive | inactive | inactive | inactive
O=C(Nc1cccc(-c2cccc(F)c2)c1)C1CCN(Cc2ccc(O)cc2)CC1 | 2% | 13% | 3 | 87% (active) | inactive | inactive | inactive | inactive

Compound | growth inhibition [1] | inhibition [2] | inhibition [3] [%] | growth inhibition [4] | outcome [5] | outcome [6] | outcome [7] | outcome [8]
CCOc1cc(NCCCNc2ncc([N+](=O)[O-])cc2C)nc2ccccc12 | 64% (active) | 10% | 2 | 84% (active) | inactive | inactive | inactive | inactive
N#Cc1ccc(-c2cnc3ccc(NCc4ccc(S(N)(=O)=O)cc4)nn23)cc1 | 100% (active) | 7% | 5 | 98% (active) | inactive | inactive | inactive | inactive
CC(C)N(CCOc1ccc2c(c1)N(C(=O)Nc1ccc(Cl)c(Cl)c1)CC2)C(C)C | 39% | 15% | 3 | 101% (active) | inactive | inactive | inactive | inactive
CCCCNC(=O)c1cc(CNC2CCCCC2)ccc1-c1cccc(CNCc2ccc(-c3ccccc3)cc2)c1 | 85% (active) | 100% (active) | 0 | 100% (active) | inactive | inactive | inactive | inactive
CC1CN(c2ccc(NC(=O)c3ccc(F)cc3)cc2)CCN1Cc1cccc(F)c1 (stereo not given) | 76% (active) | 11% | 2 | 81% (active) | inactive | inactive | inactive | inactive
COc1ccc(Nc2nc(NCc3cccc(NS(C)(=O)=O)c3)cc(-c3ccc(OC)cc3)n2)cc1 | 5% | -7% | 5 | 84% (active) | inactive | inactive | inactive | inactive
CC(C)N1CCC(N(Cc2ccc(-c3ccc(Cl)cc3)cc2)C(=O)Cn2c(CCc3cccc(F)c3F)nc(=O)c3ccccc32)CC1 | 70% (active) | 61% (active) | 5 | 86% (active) | inactive | inactive | inactive | inactive
COc1ccc(-c2ccc(NC(=O)c3cccc(Cl)c3)cc2)cc1CN(C)CCO | 52% (active) | 39% | -4 | 89% (active) | inactive | inactive | inactive | inactive
CCN(CC)c1ccc(C(c2ccc(N(CC)CC)cc2)c2ccc([N+](=O)[O-])cc2)cc1 | 63% (active) | 20% | 0 | 82% (active) | inactive | inactive | inactive | inactive
CC(C)CNCc1ccc(-c2ccccc2CN(C(=O)NCCc2ccccc2)C2CCN(Cc3ccccc3)CC2)cc1 | 94% (active) | 89% (active) | 2 | 98% (active) | inactive | inactive | inactive | inactive
Oc1c(C(Nc2ccccn2)c2ccc(Cl)cc2Cl)ccc2cccnc12 (stereo not given) | 60% (active) | 42% | 1 | 88% (active) | inactive | inactive | inactive | inactive
O=C(NCCCCN1CCN(c2ccc3c(c2)CCC3)CC1)c1ccc(NC(=O)c2ccc(Cl)cc2)cc1 | 35% | 38% | 2 | 98% (active) | inactive | inactive | inactive | inactive
O=C(Nc1cccc(-c2ccc(-c3nc4ccccc4[nH]3)s2)c1)c1ccncc1 | 29% | 67% (active) | -9 | 92% (active) | inactive | inactive | inactive | inactive
CCNc1cc(C(=O)N[C@@H](Cc2ccccc2)[C@H](O)CNCc2ccc3c(c2)OCCO3)cc(N2CCCCS2(=O)=O)c1 | 45% | -1% | -1 | 95% (active) | inactive | inactive | inactive | inactive
NC(=O)N1CCN(Cc2ccc(Br)cc2)CC1 | 0% | 83% (active) | -5 | 96% (active) | inactive | inactive | inactive | inactive
C[C@H]1CN(Cc2cccc(-c3cc(CNC(=O)c4cccc(CN5CCN(CCOc6ccccc6)CC5)c4)ccc3F)c2)CCN1 | 88% (active) | 59% (active) | 4 | 91% (active) | inactive | inactive | inactive | inactive
COc1ccc2nccc([C@@H](O)CN3CCC(NCC(O)Cc4ccccc4)CC3)c2c1 (stereo not given in full) | 6% | 5% | -3 | 98% (active) | inactive | inactive | inactive | inactive
CC(Cc1ccc(OCCN2CCN(c3cccc(C(F)(F)F)c3)CC2)cc1)NCC(O)c1cccc(C(F)(F)F)c1 (stereo not given) | 91% (active) | 11% | 0 | 97% (active) | inactive | inactive | inactive | inactive
COc1ccc2nc(C)cc(Nc3ccc(Oc4ccc5ccccc5c4)c(Cl)c3)c2c1 | 99% (active) | 40% | 3 | 102% (active) | inactive | inactive | inactive | inactive
CC1(C)N=C(N)N=C(N)N1OCCNCc1ccc(Cl)cc1 | -2% | 5% | -5 | 95% (active) | inactive | inactive | inactive | inactive
